Assay outcomes deposited in PubChem BioAssay by The Scripps Research Institute Molecular Screening Center.
Shown are actives, neighbours in structure and some others; about 2.4% of the full set was active somewhere.
ULK1 inh: inhibitors of human ULK1 kinase; AID 1259251; O75385; AlphaScreen Atg13 phosphorylation by ULK1, luminescence; 30,000 tested, 1.9% active; inhibition, % at 5.96 µM; in the data active = inhibition above about 43%;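 also: 0% = median of compound wells and 100% = no enzyme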
Target sequence (O75385 whole entry, looked up): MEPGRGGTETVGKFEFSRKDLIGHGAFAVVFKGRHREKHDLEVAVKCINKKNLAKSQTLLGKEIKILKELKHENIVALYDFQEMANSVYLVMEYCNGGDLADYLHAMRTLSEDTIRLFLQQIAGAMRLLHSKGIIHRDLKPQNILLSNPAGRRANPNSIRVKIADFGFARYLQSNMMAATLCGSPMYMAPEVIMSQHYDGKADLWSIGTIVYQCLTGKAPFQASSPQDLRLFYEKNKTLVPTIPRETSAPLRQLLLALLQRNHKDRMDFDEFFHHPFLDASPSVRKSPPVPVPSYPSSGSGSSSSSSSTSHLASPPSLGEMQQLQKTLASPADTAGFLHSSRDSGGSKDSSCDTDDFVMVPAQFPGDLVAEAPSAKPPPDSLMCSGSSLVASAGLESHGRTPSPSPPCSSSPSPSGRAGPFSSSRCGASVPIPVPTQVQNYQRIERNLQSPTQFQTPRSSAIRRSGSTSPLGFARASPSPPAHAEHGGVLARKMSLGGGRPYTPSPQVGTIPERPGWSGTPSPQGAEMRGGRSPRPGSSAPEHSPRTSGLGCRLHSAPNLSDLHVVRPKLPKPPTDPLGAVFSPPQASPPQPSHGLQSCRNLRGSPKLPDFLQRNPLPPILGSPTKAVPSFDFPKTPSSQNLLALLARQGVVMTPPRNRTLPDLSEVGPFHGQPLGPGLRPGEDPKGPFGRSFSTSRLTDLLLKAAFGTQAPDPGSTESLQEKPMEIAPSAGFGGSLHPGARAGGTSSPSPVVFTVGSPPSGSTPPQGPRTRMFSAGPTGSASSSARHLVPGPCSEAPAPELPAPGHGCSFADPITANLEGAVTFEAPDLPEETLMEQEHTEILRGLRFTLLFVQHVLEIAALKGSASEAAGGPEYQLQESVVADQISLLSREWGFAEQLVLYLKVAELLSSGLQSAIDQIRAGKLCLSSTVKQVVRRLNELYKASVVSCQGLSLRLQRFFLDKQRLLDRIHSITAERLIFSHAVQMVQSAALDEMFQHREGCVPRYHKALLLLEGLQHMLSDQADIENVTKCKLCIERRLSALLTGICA
ASK1 inh: human ASK1 kinase inhibition, primary screen. Q99683. 22,000 tested, 0.99% active. inhibition, % at 7.44 µM. AlphaScreen MKK6 phosphorylation by ASK1, luminescence. AID 1159602; in the data active = inhibition above about 35%;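 also: 0% = median of compound wells and 100% = no enzyme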
AlphaScreen intf: AlphaScreen optical interference dose response, ASK1 counter-screen | shares compounds with ASK1 inh | AlphaScreen TruHits beads, signal interference counterscreen | IC50, µM | 220 tested, 20% active | AID 1159604;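 active = IC50 of 10 µM or lower in the counterscreen; inactive = IC50 above 10 µM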;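 also: loss of AlphaScreen light from TruHits beads alone with no ASK1 enzyme present; potency of signal reduction so a low IC50 flags an assay artifact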
Active calls of the source: *; i = inactive; nt = no result shown; ! = not active in a repeat.

SMILES	ULK1 inh	ASK1 inh	AlphaScreen intf
CC(C)n1c(-c2ccc(C(=O)NC3CC3)cc2)nc2c(N)ncnc21	3	2	nt
COc1ccc(CCNc2nc(NC3CCN(Cc4ccccc4)CC3)nc3c2ncn3C2CCCCC2)cc1	10	43*	>23
CC(C)n1cnc2c(NC3CCN(Cc4ccccc4)CC3)nc(Nc3cccc(N(C)C)c3)nc21	18	36*	i
COc1cc2nc(Nc3ccc(N4CCOCC4)cc3)nc(Nc3ccc(N4CCOCC4)cc3)c2cc1OC	-10	64*	5.6*
O=C(NCCc1cccs1)c1ccc2c(c1)CC(c1nc3ccc(-c4cn[nH]c4)cc3c(=O)[nH]1)CO2 (stereo not drawn)	22	25	nt
c1ccc(Oc2ccc(Nc3nc(N4CCc5ccccc5C4)nc4c3ncn4-c3ccccc3)cc2)cc1	11	46*	>20
CNC(=O)c1ccccc1Nc1cc(Nc2ccc3[nH]cc(C4=CCNCC4)c3c2)ncc1C(F)(F)F	-38	28	nt
c1ccc(Oc2ccc(Nc3nc(Nc4ccncc4)nc4nc[nH]c34)cc2)cc1	-14	-18	nt
Cc1cc(NCCN(C(C)C)C(C)C)nc(-c2cccs2)n1	1	2	nt
CC(=O)Nc1ccc(Nc2ccnc(Nc3ccc(C(F)(F)F)cc3)n2)cc1	-11	29	nt
CC(C)n1c(Nc2ccc3ncccc3c2)nc2c(NCCN3CCOCC3)ncnc21	-5	-1	nt
Cc1ncn(-c2ccc(Nc3nccc(-c4cc(F)cc(-c5cn[nH]c5C)c4)n3)cc2)n1	6	48*	>19
COc1ccc2c(c1)CC(C(=O)Nc1ccc(-c3cn[nH]c3)cc1C(=O)N(C)OC)CO2 (stereo not drawn)	15	-15	nt
CNC(=O)c1ccccc1Nc1nc(Nc2ccc(N3CCOCC3)c(F)c2)ncc1Cl	90*	-60	nt
CN(C)CCN(Cc1cccc(F)c1)C(=O)Nc1ccc(-c2cn[nH]c2)cc1	3	-4	nt
C[n+]1c2cc(N)ccc2cc2ccc(N)cc21	71*	nt	nt
c1ccc(OCCNc2nc(Nc3ccc4ncccc4c3)nc3nc[nH]c23)cc1	28	10	nt
COc1cc2nc(Nc3ccc(N4CCOCC4)cc3)nc(Nc3cc(OC)c(OC)c(OC)c3)c2cc1OC	-4	53*	7.7*
COc1cc2nc(-c3ccc(N4CCOCC4)nc3)nc(NCCN3CCOCC3)c2cc1OC	-11	-8	nt
CCCNc1nc(Nc2ccc(N3CCOCC3)cc2)nc2c1ncn2Cc1ccc(C(F)(F)F)cc1	-2	40*	i
CCNc1cccc(C(=O)NCCCN2CCCC2=O)n1	0	8	nt
COc1cc2nc(Nc3ccc(N4CCOCC4)cc3)nc(Nc3ccccc3)c2cc1OC	-11	56*	8.5*
O=C(NCc1ccccc1)c1ccc2nc(Nc3cccnc3)sc2c1	12	10	nt
O=C(NC1CC1)c1cccc(Nc2cnccn2)c1	-4	-2	nt
CCN(CC)c1nc(Nc2ccc3c(c2)OCO3)nc(N2CCC(N3CCOCC3)CC2)n1	-10	39*	>20
SMILES	ULK1 inh	ASK1 inh	AlphaScreen intf
Cn1c(Nc2nc(Nc3ccc(N4CCOCC4)cc3)c3[nH]cnc3n2)nc2ccccc21	2	15	nt
c1ccc(N2CCN(c3nc(Nc4ccc(N5CCOCC5)cc4)c4ncn(C5CCCCC5)c4n3)CC2)nc1	64*	44*	>23
Nc1nc(NCCOc2ccccc2)cc(NCCN2CCOCC2)n1	-4	9	nt
Nc1nc(Nc2ccc(N3CCOCC3)cc2)cc(NC2CCN(Cc3ccccc3)CC2)n1	19	43*!	>23
c1ccc(Nc2nc(NC3CC3)c3ncn(C4CCCCC4)c3n2)nc1	-11	1	nt
c1cc(-n2cnc3c(Nc4ccc(N5CCOCC5)cc4)nc(N4CCOCC4)nc32)cs1	42	-10	nt
CC(C)n1cnc2c(Nc3ccc(N4CCOCC4)cc3)nc(N3CCN(Cc4ccc5c(c4)OCO5)CC3)nc21	4	41*	i
Nc1cccc(-c2nc(NCc3ccccc3)c3[nH]cnc3n2)c1	-4	-1	nt
N#CCC(=O)N/N=C/c1cccc(OC2CSC2)c1	9	nt	nt
c1ccc(N2CCN(c3nc(Nc4ccc(N5CCOCC5)cc4)c4ncn(-c5ccsc5)c4n3)CC2)nc1	-3	45*	>20
Oc1ccc(CCNc2nc(N3CCN(c4ccccn4)CC3)nc3c2ncn3-c2ccsc2)cc1	2	39*	>21
COc1cc(NC(=O)c2cccc(-n3cc(NC(=O)Cc4ccccn4)cn3)c2)cc(OC)c1OC	4	11	nt
COc1ccc(CCNc2cc(NC3CCC(O)CC3)ncn2)cc1 (stereo not drawn)	2	1	nt
O=C1CCCN1CCCNc1nc(Nc2ncccn2)nc2nc[nH]c12	6	-18	nt
COc1cc(Nc2nc(-c3c(C)noc3C)nc3c2ncn3Cc2ccc(C(F)(F)F)cc2)cc(OC)c1OC	-46	37*	>27
CN1CCN(c2ncn(-c3ccc(Nc4nccc(-c5cc(C#N)cc(N6CCC(O)CC6)c5)n4)cc3)n2)CC1	-51	41*	>19
NC(c1ccc(Br)cc1)c1nc(-c2ccncc2)no1 (stereo not drawn)	-2	-11	nt
CNC(=O)c1ccccc1Nc1cc(NC(=O)Cc2ccc(F)cc2)ncc1C(F)(F)F	57*	-12	nt
N#Cc1cc(-c2ccnc(Nc3ccccn3)n2)cc(N2CCOCC2)c1	-3	2	nt
Cc1ccc(-c2ncn(-c3ccc(Nc4nccc(-c5ccc(Cl)nc5)n4)cc3)n2)cn1	-22	28	nt
COc1cc2nc(-c3cccc(N)c3)nc(Nc3ccc(N4CCOCC4)cc3)c2cc1OC	-3	8	nt
COc1cc2nc(Nc3ncccn3)nc(Nc3ccc(Oc4ccccc4)cc3)c2cc1OC	-18	-4	nt
CC(C)n1c(N2CCN(c3ccccn3)CC2)nc2c(Nc3ccc(N4CCOCC4)cc3)ncnc21	2	3	nt
Cc1noc(C)c1-c1nc(Nc2ccccc2)c2ncn(C3CCCCC3)c2n1	8	-6	nt
COc1ccc(-c2ncn(-c3ccc(Nc4nccc(-c5cc(C#N)cc(N6CCNCC6)c5)n4)cc3)n2)cn1	-387	45*	>19
SMILES	ULK1 inh	ASK1 inh	AlphaScreen intf
c1cc(-n2cnc(N3CCOCC3)n2)ccc1Nc1ncc2ccc(-c3cn[nH]n3)cc2n1	59*	49*	>19
Cc1cc(NCc2cccc(C(F)(F)F)c2)nc(N2CCC(N3CCOCC3)CC2)n1	-36	8	nt
Cc1ccc(C)c(NC(=O)Cn2nnc(-c3ccccc3)n2)c1	-8	nt	nt
Cc1ccc(S(=O)(=O)N2C[C@H](O)C[C@@H]2C(=O)Nc2ccc3[nH]ncc3c2)cc1	-1	2	nt
Cc1cc(Nc2ccccc2)nc(N2CCN(Cc3ccc4c(c3)OCO4)CC2)n1	-23	11	nt
c1cc(N2CCOCC2)ccc1Nc1nc(NC2CC2)c2ncn(C3CCCCC3)c2n1	7	32	nt
CCCNc1ccnc(N2CCCC(C(=O)N(CC)CC)C2)n1 (stereo not drawn)	-7	3	nt
c1ccc2c(-c3nccc(Nc4ccc(N5CCOCC5)cc4)n3)csc2c1	-8	38*	>22
COc1cc2nc(Nc3cc(OC)c(OC)c(OC)c3)nc(Nc3ccc(N4CCOCC4)cc3)c2cc1OC	-20	48*	7.2*
